Screens (PubChem)
This is one part of a sample in which hits are shown more often than they occur.
IMPase Li cell: cell-permeable IMPase inhibitors with lithium potentiation; hit rate 0.35% among 210,000; Potency, µM (top dose mostly 59.4 µM), for the others: at the top dose activity, negative = IMPase inhibition, usual class: inhibitors; CHO-M1 cells, IP1 TR-FRET (IP-One), carbachol + lithium;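 note: IP1 builds up when IMPase is blocked and the TR-FRET signal falls; potency is the fitted concentration of half-maximal effect; plate controls were basal vehicle for no effect and high inhibitor control for full effect; nearly all actives have a fitted effect of over 50% in size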
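Steps: plate 2000 CHO-M1 cells per well and culture 16–30 h; add compound and lithium; incubate 30 min, 37C; add d2-IP1 tracer and Eu cryptate anti-IP1 antibody in lysis buffer; read after 10 min at room temperature.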
PNC assembly inh: inhibitors of perinucleolar compartment assembly; PC3M PTB-GFP, PNC prevalence imaging, 16 h; active compounds read low; activity change (PNC), negative = inhibition, % at 10 µM; hit rate 3.1% among 140,000; AID 2417;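 active = readout at or below -70, meaning at least 70% loss of cells showing the perinucleolar compartment, a nuclear body marking cancer cells; inconclusive = readout between -30 and a set limit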;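 note: plate controls were DMSO wells for no effect and camptothecin positive control wells for full effect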
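PC3M cells stably expressing PTB-GFP, 750–1000 cells/well, treated 16 h at 37 °C with compound (23 nl of library stock), in duplicate. After paraformaldehyde fixation and Hoechst stain, imaged at 20x; PNC prevalence scored by image analysis.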
ALOX12 inhib: inhibitors of human 12-lipoxygenase (ALOX12); P18054; purified 12-hLO, xylenol orange hydroperoxide absorbance; Potency, µM (top dose mostly 57.1 µM), inactives show top-dose activity change, negative = inhibition, most hits filed as inhibitors; hit rate 0.12% among 150,000; note: potency is the fitted concentration of half-maximal effect; nearly all actives have a fitted effect of over 55% in size
Target sequence (P18054 whole entry, looked up): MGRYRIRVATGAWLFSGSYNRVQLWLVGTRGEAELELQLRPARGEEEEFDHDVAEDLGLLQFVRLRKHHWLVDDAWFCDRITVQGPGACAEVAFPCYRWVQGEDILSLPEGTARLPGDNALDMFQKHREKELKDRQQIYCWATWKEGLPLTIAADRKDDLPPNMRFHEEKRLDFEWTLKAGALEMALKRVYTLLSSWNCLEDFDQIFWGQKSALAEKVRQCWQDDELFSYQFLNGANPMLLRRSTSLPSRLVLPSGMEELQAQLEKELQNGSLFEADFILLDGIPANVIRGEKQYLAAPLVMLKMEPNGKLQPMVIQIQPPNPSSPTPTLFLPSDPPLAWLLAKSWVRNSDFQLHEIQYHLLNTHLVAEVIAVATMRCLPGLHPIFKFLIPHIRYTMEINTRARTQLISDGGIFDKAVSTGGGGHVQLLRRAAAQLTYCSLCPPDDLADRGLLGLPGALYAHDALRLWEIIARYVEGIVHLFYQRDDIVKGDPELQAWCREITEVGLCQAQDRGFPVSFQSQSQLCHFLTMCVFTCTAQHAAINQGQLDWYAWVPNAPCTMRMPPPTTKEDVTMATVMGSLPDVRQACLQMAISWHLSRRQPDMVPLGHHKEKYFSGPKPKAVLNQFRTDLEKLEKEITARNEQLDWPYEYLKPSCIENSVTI
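Hydroperoxide formation by human 12-lipoxygenase from 40 uM arachidonic acid was followed colorimetrically via ferric-xylenol orange complex, using the 573/405 nm absorbance ratio. Enzyme concentration was 150 nM, with 30 min reaction at room temperature.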
15-hLO-2 inh: 15-hLO-2 (ALOX15B) enzyme inhibition | purified 15hLO-2, xylenol orange hydroperoxide absorbance | Potency, µM (series often up to 57.1 µM), for the others: top-dose activity change, negative = inhibition, hits mostly inhibitors | O15296 | AID 881 | hit rate 0.56% among 110,000; note: potency is the fitted concentration of half-maximal effect; nearly all actives have a fitted effect of over 60% in size
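Read-out: hydroperoxide product oxidises ferrous iron, measured as xylenol orange complex via the 573-to-405 nm absorbance ratio after 30 min. Reaction: 50 nM enzyme, 15 min compound preincubation, 45 uM arachidonic acid, 90 min RT, Hepes pH 7.5 with Triton X-100.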
IMPase inh: membrane-permeable compound that blocks inositol monophosphatase. P97697. AID 901. 120,000 tested, under 10 active. inhibition (IP1 accumulation), % at 46.1 µM. CHO-M1 cells, IP1 accumulation, HTRF TR-FRET ratio; active = well fitted curve in the direction sought with a large enough effect in the signal ratio, not every such curve was filed as active; inconclusive = small, poorly fitted or top-dose-only effect, or a change in a side signal; inactive = no such curve, though single readings can be large or run the other way; the % refers to the signal ratio;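 note: cells stimulated with carbachol in lithium chloride buffer; plate controls were DMSO basal wells for no effect and reference inhibitor wells for full effect; higher means more IMPase inhibition seen as more IP1 and lower FRET ratio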
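CHO-M1, 2000 cells/well, cultured 16–30 h; cpd up to 46 uM; carbachol (50 uM solution, stimulation buffer w/ 50 mM LiCl, pH 7.4), 30 min 37C; IP-One TR-FRET, 10 min RT; Ex 320/Em 665, 620; Hill-fit AC50.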
Starred values were filed as active, the others as inactive; ? = inconclusive; · = no result given; [ ] = dose if it differs, or a comment. Unless noted, calls come from the whole dose curve; as a rule, active = well fitted curve in the direction sought with a large enough effect; inconclusive = small, poorly fitted or top-dose-only effect, or another doubt; inactive = no such curve, though single readings can be large; an effect the other way counts as inactive or inconclusive. Unless noted, % is set by controls: 0 for no effect and ±100 for the full control effect.

SMILES	IMPase Li cell	PNC assembly inh	ALOX12 inhib	15-hLO-2 inh	IMPase inh
O=C(Nc1ccc(Cl)cc1)C1CCC(CNS(=O)(=O)c2ccc(Br)s2)CC1 (stereo not given)	·	·	·	·	15
CCN(Cc1ccccc1)S(=O)(=O)c1ccc(S(=O)(=O)N(Cc2ccccn2)Cc2ccco2)cc1	22%[38.3 µM]	?	1%	-2%	-1
CCCn1c(-c2ccc(F)cc2)nc2c(N3CCC(N(C)C)C3)nc(C)nc21 (stereo not given)	-5%	·	1%	26%	·
N[C@H](Cn1ccc(=O)n(Cc2ccccc2C(=O)O)c1=O)C(=O)O	10%	·	-2%	6%	-4
CC(=O)N1CCN(C(=O)COc2ccc(Br)cc2)CC1	19%[38.3 µM]	-81*	-1%	-13%	-4
CC1=C(C(N)=O)C(c2cccc(C)c2)n2nc(-c3cccc(C)c3)nc2N1 (stereo not given)	·	·	·	·	8
COc1ccc(N2CSC3=C(C#N)C(c4cc(OC)c(OC)cc4OC)CC(=O)N3C2)c(OC)c1 (stereo not given)	12%[38.3 µM]	17	-14%	?	-3
CCCS(=O)(=O)N1CCN(Cc2ccccc2OCC)CC1	3%[38.3 µM]	-85*	-1%	-8%	9
Cc1nnc(SCc2ccc3c(c2)OCO3)s1	21%[38.3 µM]	-21	-2%	-9%	15
CCCCS/C(N)=N/N=C/c1cc(C)ccc1O	20%[38.3 µM]	-106*	-21%	13%	5
Cc1cccc(C2=N[C@@H](CC(C)C)CO2)c1	-1%	·	-2%[0.00818 µM]	9%[0.0915 µM]	·
Fc1ccc(COc2ccccc2CNCc2ccncc2)cc1	3%	?	3%	·	·
O=c1[nH]c2cc3c(cc2cc1CN(CC1CCCO1)S(=O)(=O)c1ccc(Cl)cc1)OCCO3 (stereo not given)	5%[38.3 µM]	?	5%	3%	-10
CC1=CS(=O)(=O)CC1Sc1nc(C)n[nH]1 (stereo not given)	1%	·	·	·	·
COc1ccc(C2=C(Nc3ccc(Br)c(C)c3)c3ccccc3C2=O)cc1	·	·	·	·	12
C#CCNc1nc(C)nc2c1nnn2Cc1ccccc1F	7%[38.3 µM]	?	-2%	2%	3
COc1cccc(N=CC2=C(O)CC(C)(C)CC2=O)c1	10%	-113*	0%	·	·
COC(=O)c1ccc(C(NC(=O)OCc2ccccc2)/C(F)=C/[C@@H](C)C(=O)NCc2ccc(OC)c(OC)c2)cc1 (stereo not given in full)	9%	-119*	-3%	-24%	·
Cc1ccc(N(CC(=O)NCc2ccncc2)S(C)(=O)=O)cc1Cl	·	-84*	-4%	2%	6
Cc1cccc(N(CC(=O)NCc2ccccc2)C(=O)Cn2nnc(-c3ccc(C)o3)n2)c1	4%[38.3 µM]	-84*	1%	-20%	5
Cc1ccc(S(=O)(=O)c2cc(OC(=O)c3ccco3)ccc2OC(=O)c2ccco2)cc1	-1%	48	3%	·	·
O=C(CSCc1ccc(Cl)cc1)NN=C1CCCCCC1	6%	-93*	-2%	·	·
CC1=C(C(=O)OCc2ccccc2)C(C2CC2)NC(=O)N1CCCCCC(=O)O (stereo not given)	8%	·	-4%	12%	·
CC(=O)c1ccc(N2CCN(C(=S)Nc3cc(C)ccc3C)CC2)cc1	2%	-90*	-4%	·	0
COc1ccc(-n2c(Cc3cccn3C)nnc2SCC(=O)Nc2nccs2)cc1	5%	-114*	-2%	·	-4
SMILES	IMPase Li cell	PNC assembly inh	ALOX12 inhib	15-hLO-2 inh	IMPase inh
CN(C)c1ccc(N2CN=C3SCC(=O)N3C2)cc1	58%[38.3 µM]	-17	-13%	16µM*	33
O=C1NN(c2ccccc2)C(=O)/C1=C\c1cccc(OC(=O)c2cccs2)c1	24%[38.3 µM]	-6	?	16µM*	-1
Cc1ccc(C(=O)OC[C@H]2O[C@H](Cl)C[C@@H]2OC(=O)c2ccc(C)cc2)cc1	5%	·	·	·	·
O=P(O)(O)CP(=O)(O)O	-9%[38.3 µM]	-100*	-13%	5%	-1
CN1/C(=C\C=N\O)C(C)(C)c2ccccc21	-15%	·	·	·	·
COC(=O)c1c(-c2cc(OC)c(OC)c(OC)c2)c2ccc(OCc3ccccn3)cc2c(=O)n1-c1ccc(N)cc1	5%	·	?	-11%	9
CCSc1nc(-c2ccccc2)c(C#N)c(=O)[nH]1	2µM*	29	0%	3%[11.4 µM]	?
CC(C)=CC(=O)Nc1nnc(C)s1	1%	-108*	0%	·	-1
c1nc(N2CCCCC2)c2[nH]cnc2n1	-2%	-119*	2%	·	-4
CC(=O)CSCc1ccccn1	0%	·	-8%[11.4 µM]	-2%[11.4 µM]	·
CCN(CC)C(=O)Cn1c(=O)n(CCCCCC(=O)Nc2ccccc2)c(=O)c2sccc21	4%	-113*	4%	·	·
Cc1ccccc1C(=O)Nc1ccc(Br)c(C)n1	30%[38.3 µM]	-107*	4%	5%	4
CC(C)C(=O)c1cn(CC(=O)NCc2ccco2)c2ccccc12	1%	-100*	2%	·	0
O=C(COc1ccc2ccccc2c1Br)Nn1cnnc1	?	?	2%	5%	?
COc1ccc(CCn2c(Br)nc3c2c(=O)[nH]c(=O)n3C)cc1	0%[38.3 µM]	-82*	2%	-2%	-1
O=S(=O)(Cc1ccccc1)N1CCCC1	-26%[38.3 µM]	-100*	-6%	-2%	-5
CC(=O)N=c1sc2nc3ccccc3nc2n1N(C(C)=O)C(C)=O	13µM*	-4	-15%	?	?
Cc1csc(/C(C#N)=N/O)n1	-8%[38.3 µM]	-25	3%	5%	3
Cc1cc(C)n(C(=O)c2ccc(Cn3nc(C)c(Br)c3C)o2)n1	7%	-100*	-3%	·	-4
COc1ccc(N2CCN(C(=O)c3cccc(Cn4cc(Cl)cn4)c3)CC2)cc1	1%[38.3 µM]	-112*	-11%	-6%	34
O=c1oc2cc(O)ccc2c2ccccc12	13µM*	-15	-2%	2%	?
Cc1cc(OC(C)C(=O)Nc2c(C(=O)c3ccc(F)cc3)oc3ccccc23)ccc1Cl (stereo not given)	·	·	·	·	0
NC(=O)c1sc2nc(N3CCOCC3)c3c(c2c1N)CCCC3	-21%[38.3 µM]	-4	-9%	-3%	?
CC1(C)O[C@@H]2O[C@H]([C@@H]3COC(C)(C)O3)[C@H](N)[C@H]2O1	-3%	·	4%[11.4 µM]	-5%[11.4 µM]	·
COc1ccc(Cn2c(-c3ccc(OC)cc3)nc3ccccc32)cc1	21%	-100*	-8%	·	17
Cc1ccc(-n2ncc3c2ncn2c(-c4ccncc4)nnc32)cc1	-4%[38.3 µM]	-91*	4%	-2%	2
O=C(CCN1C(=O)/C(=C/C=C/c2ccccc2)SC1=S)Nc1cccnc1	-4%	-108*	-1%	·	·
